Measured values: PubChem BioAssay AID1159580 (chemical genetic matrix, 2015)
In all, about 5,500 compounds went through this assay and about 2,000 (36%) were called active. Not shown: some 18% with an inconclusive outcome. Cut-off read from the data, not from the text of the source: active = normalized growth mostly below about 0.91 (no sharp cut-off); inconclusive = no clear call, values can overlap the other calls; inactive = mostly above about 0.92. The list shows a part of the results.

Assay: chemical genetic growth profiling, strain panel (AID 1159580);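 note: tested at 20 µM; growth read once vehicle control cultures reached saturation at 30 °C; 1 = growth at the plate median or of vehicle wells; lower values mean less growth of the strain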
Settings: growth OD

Measured: normalized growth

NCC(N)C(=O)c1ccccc1 (stereo not drawn)
inactive: S. cerevisiae deletion strains, locus YJR043C, strain POL32, stronger effect = lower value 1.01 | S. cerevisiae deletion strains, locus YJR066W, strain TOR1, stronger effect = lower value 0.969 | S. cerevisiae deletion strains, locus YKL009W, strain mrt4, stronger effect = lower value 1.1 | S. cerevisiae deletion strains, locus YKL068W, stronger effect = lower value 1.03 | S. cerevisiae deletion strains, locus YKL085W, strain MDH1 (second series), stronger effect = lower value 1.02 | S. cerevisiae deletion strains, locus YKL085W, strain MDH1, stronger effect = lower value 1.02 | S. cerevisiae deletion strains, locus YKL160W, strain elf1, stronger effect = lower value 1.02 | S. cerevisiae deletion strains, locus YKL190W, strain CNB1, stronger effect = lower value 1.01 | S. cerevisiae deletion strains, locus YKR001C, strain vps1, stronger effect = lower value 0.979 | S. cerevisiae deletion strains, locus YKR026C, strain gcn3, stronger effect = lower value 1.02 | S. cerevisiae deletion strains, locus YKR091W, strain srl3, stronger effect = lower value 1.02 | S. cerevisiae deletion strains, locus YLL001W, strain dnm1, stronger effect = lower value 1.02 | S. cerevisiae deletion strains, locus YLL026W, stronger effect = lower value 1.03 | S. cerevisiae deletion strains, locus YLL041C, strain sdh2, stronger effect = lower value 1.02 | S. cerevisiae deletion strains, locus YLR027C, strain aat2, stronger effect = lower value 1.03 | S. cerevisiae deletion strains, locus YLR039C, strain RIC1, stronger effect = lower value 1.04 | S. cerevisiae deletion strains, locus YLR058C, strain SHM2, stronger effect = lower value 1.01 | S. cerevisiae deletion strains, locus YLR102C, strain apc9, stronger effect = lower value 0.992 | S. cerevisiae deletion strains, locus YLR113W, strain HOG1, stronger effect = lower value 0.949 | S. cerevisiae deletion strains, locus YLR221C, strain rsa3, stronger effect = lower value 1.04 | S. cerevisiae deletion strains, locus YLR258W, strain gsy2, stronger effect = lower value 1 | S. cerevisiae deletion strains, locus YLR262C, strain YPT6 (second series), stronger effect = lower value 1.03 | S. cerevisiae deletion strains, locus YLR262C, strain YPT6, stronger effect = lower value 1.06 | S. cerevisiae deletion strains, locus YLR268W, strain sec22, stronger effect = lower value 0.991 | S. cerevisiae deletion strains, locus YLR320W, strain mms22, stronger effect = lower value 1.04 | S. cerevisiae deletion strains, locus YLR330W, strain CHS5, stronger effect = lower value 1.04 | S. cerevisiae deletion strains, locus YLR342W, strain FKS1 (second series), stronger effect = lower value 0.985 | S. cerevisiae deletion strains, locus YLR342W, strain FKS1, stronger effect = lower value 1.01 | S. cerevisiae deletion strains, locus YLR357W, strain rsc2, stronger effect = lower value 1.03 | S. cerevisiae deletion strains, locus YLR370C, strain arc18, stronger effect = lower value 1.05 | S. cerevisiae deletion strains, locus YLR371W, strain rom2, stronger effect = lower value 1 | S. cerevisiae deletion strains, locus YLR384C, strain iki3, stronger effect = lower value 1.03 | S. cerevisiae deletion strains, locus YLR418C, strain cdc73, stronger effect = lower value 0.987 | S. cerevisiae deletion strains, locus YML016C, strain PPZ1, stronger effect = lower value 1 | S. cerevisiae deletion strains, locus YML032C, strain rad52, stronger effect = lower value 1.01 | S. cerevisiae deletion strains, locus YML120C, strain ndi1, stronger effect = lower value 1 | S. cerevisiae deletion strains, locus YML124C, strain tub3, stronger effect = lower value 1.01 | S. cerevisiae deletion strains, locus YMR058W, strain fet3, stronger effect = lower value 1.05 | S. cerevisiae deletion strains, locus YMR078C, strain ctf18, stronger effect = lower value 1.01 | S. cerevisiae deletion strains, locus YMR125W, strain sto1, stronger effect = lower value 1.01 | S. cerevisiae deletion strains, locus YMR129W, stronger effect = lower value 1.04 | S. cerevisiae deletion strains, locus YMR205C, strain PFK2, stronger effect = lower value 1.06 | S. cerevisiae deletion strains, locus YMR223W, strain ubp8, stronger effect = lower value 1.04 | S. cerevisiae deletion strains, locus YMR231W, strain pep5, stronger effect = lower value 1.03 | S. cerevisiae deletion strains, locus YMR307W, strain GAS1, stronger effect = lower value 0.964 | S. cerevisiae deletion strains, locus YNL067W, strain RPL9B, stronger effect = lower value 1 | S. cerevisiae deletion strains, locus YNL071W, strain lat1, stronger effect = lower value 1.02 | S. cerevisiae deletion strains, locus YNL153C, strain GIM3, stronger effect = lower value 1.01 | S. cerevisiae deletion strains, locus YNL183C, strain NPR1, stronger effect = lower value 0.901 | S. cerevisiae deletion strains, locus YNL209W, strain ssb2, stronger effect = lower value 1.03 | S. cerevisiae deletion strains, locus YNL233W, strain BNI4, stronger effect = lower value 1.02 | S. cerevisiae deletion strains, locus YNL248C, strain rpa49, stronger effect = lower value 1.03 | S. cerevisiae deletion strains, locus YNL250W, strain rad50, stronger effect = lower value 1.02 | S. cerevisiae deletion strains, locus YNL271C, strain bni1, stronger effect = lower value 1.01 | S. cerevisiae deletion strains, locus YNL298W, strain CLA4, stronger effect = lower value 1.01 | S. cerevisiae deletion strains, locus YNL307C, strain MCK1, stronger effect = lower value 0.996 | S. cerevisiae deletion strains, locus YNL322C, strain KRE1 (second series), stronger effect = lower value 1.01 | S. cerevisiae deletion strains, locus YNL322C, strain KRE1, stronger effect = lower value 1.01 | S. cerevisiae deletion strains, locus YNR049C, strain mso1, stronger effect = lower value 1.03 | S. cerevisiae deletion strains, locus YNR052C, strain pop2, stronger effect = lower value 0.994 | S. cerevisiae deletion strains, locus YOL012C, strain htz1 1.74 | S. cerevisiae deletion strains, locus YOL147C, strain pex11, stronger effect = lower value 0.993 | S. cerevisiae deletion strains, locus YOR001W, strain rrp6, stronger effect = lower value 1.04 | S. cerevisiae deletion strains, locus YOR061W, strain CKA2, stronger effect = lower value 1.01 | S. cerevisiae deletion strains, locus YOR069W, strain VPS5, stronger effect = lower value 1.01 | S. cerevisiae deletion strains, locus YOR070C, strain gyp1, stronger effect = lower value 1.04 | S. cerevisiae deletion strains, locus YOR080W, strain dia2, stronger effect = lower value 1.05 | S. cerevisiae deletion strains, locus YOR083W, strain WHI5, stronger effect = lower value 1.02 | S. cerevisiae deletion strains, locus YOR106W, strain vam3, stronger effect = lower value 1.02 | S. cerevisiae deletion strains, locus YOR136W, strain idh2, stronger effect = lower value 1.01 | S. cerevisiae deletion strains, locus YOR144C, strain elg1, stronger effect = lower value 0.996 | S. cerevisiae deletion strains, locus YOR184W, strain ser1, stronger effect = lower value 0.994 | S. cerevisiae deletion strains, locus YOR231W, strain MKK1, stronger effect = lower value 0.962 | S. cerevisiae deletion strains, locus YOR265W, strain rbl2, stronger effect = lower value 1.05 | S. cerevisiae deletion strains, locus YOR270C, strain vph1, stronger effect = lower value 1.11 | S. cerevisiae deletion strains, locus YOR290C, strain snf2, stronger effect = lower value 1 | S. cerevisiae deletion strains, locus YOR316C, strain cot1, stronger effect = lower value 0.993 | S. cerevisiae deletion strains, locus YPL051W, strain arl3, stronger effect = lower value 1.04 | S. cerevisiae deletion strains, locus YPL078C, strain atp4, stronger effect = lower value 1.02 | S. cerevisiae deletion strains, locus YPL106C, strain sse1, stronger effect = lower value 1.01 | S. cerevisiae deletion strains, locus YPL240C, strain hsp82, stronger effect = lower value 1.02 | S. cerevisiae deletion strains, locus YPL256C, strain CLN2, stronger effect = lower value 0.96 | S. cerevisiae deletion strains, locus YPR119W, strain clb2, stronger effect = lower value 0.999 | S. cerevisiae deletion strains, locus YPR141C, strain kar3, stronger effect = lower value 1.01 | S. cerevisiae deletion strains, locus YPR163C, strain tif3, stronger effect = lower value 0.995 | S. cerevisiae deletion strains, locus YPR167C, strain met16, stronger effect = lower value 1.01 | S. cerevisiae deletion strains, strain wtn01, stronger effect = lower value 0.999 | S. cerevisiae strains, strain wild type, stronger effect = lower value 1.02
